In PubChem BioAssay (Tox21):
Inconclusive results are not listed. A number with no mark means an inactive call. Active and inactive are the calls of the source. The call rests on the fitted dose curve; in most records, active means well fitted inhibition curve with a large enough effect in the repeat runs; inconclusive means weak or mixed curves; inactive means no such curve, though single readings can be large or run the other way.

What follows are molecules tested against Cytochrome P450 2D6 (Homo sapiens) (UniProt P10635) (assay: Cytochrome P450 Family 2 Subfamily D Member 6 (CYP2D6) small molecule antagonists: luciferase reporter qHTS assay (AID 1671196; further: nearly all actives have a fitted effect of over 50% in size)). Conditions: P450-Glo CYP2D6 enzyme assay, luciferin luminescence, 1 h; series mostly up to 115 µM; activity change, negative = inhibition: at the top concentration.
Description: U.S. Tox21 Program National Center for Advancing Translational Sciences [NCATS] U.S. Environmental Protection Agency [EPA] National Institutes of Environmental Health Sciences [NIEHS] National Toxicology Program [NTP] U.S. Food and Drug Administration [FDA] Tox21 Assay Overview: Cytochrome P450 (CYP) enzymes are membrane-bound hemeproteins that play a key role in metabolism of drugs and xenobiotics. Evaluation of the effect of chemicals on CYP isozymes is useful to minimize the adverse drug reactions and toxicities in drug development process. Tox21 chemicals were tested for their effect on CYP enzyme activities by using P450-Glo (TM) screening systems (Promega Corporation, Madison, WI). These systems provide a luminescent method containing proluciferin substrates and are converted to luciferin products by CYP isozymes. The luciferin products formed are detected with a luciferin detection reagent, and the amount of light produced is proportional to CYP activity. P450-Glo (TM) CYP2D6 screening system (Catalog. No. V9890) was used to detect the compounds that interfere in CYP2D6 activity.
Tox21 Assay Protocol Summary: Two ul of enzyme-substrate mix was dispensed into medium binding white/solid 1536-well plates (Greiner Bio-One North America Inc., Monroe, NC) using a BioRaptr Flying Reagent Dispenser (FRD, Beckman Coulter, Brea, CA). […] The assay plates were incubated at room temperature for 10 min. Then 2 ul of NADPH regeneration solution was added to each well of the assay plates using an FRD and incubated at room temperature for 1 h. The reaction was stopped by adding 4 ul of detection reagent using an FRD and after 20 min incubation at room temperature the luminescence signal was measured using a ViewLux plate reader (Perkin Elmer, Shelton, CT). Data were expressed as relative luminescence units.
On the % scale 0 is the no-effect control and ±100 the full control effect; potency means the concentration at half of the fitted maximal effect.

Chain of Cytochrome P450 2D6 (Homo sapiens) (P10635 whole entry, looked up): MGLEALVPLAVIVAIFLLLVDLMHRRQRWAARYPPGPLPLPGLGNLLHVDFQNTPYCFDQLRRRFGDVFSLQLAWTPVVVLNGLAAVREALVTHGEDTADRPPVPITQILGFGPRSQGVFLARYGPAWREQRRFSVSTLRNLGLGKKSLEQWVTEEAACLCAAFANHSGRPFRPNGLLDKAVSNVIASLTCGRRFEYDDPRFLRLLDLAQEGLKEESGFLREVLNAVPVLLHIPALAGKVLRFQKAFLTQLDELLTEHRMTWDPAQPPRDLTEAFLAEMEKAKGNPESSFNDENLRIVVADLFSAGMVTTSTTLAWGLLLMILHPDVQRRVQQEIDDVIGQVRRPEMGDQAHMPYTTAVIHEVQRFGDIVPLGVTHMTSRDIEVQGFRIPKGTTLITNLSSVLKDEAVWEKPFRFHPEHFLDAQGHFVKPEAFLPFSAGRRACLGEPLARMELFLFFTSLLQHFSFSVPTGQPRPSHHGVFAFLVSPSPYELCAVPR

Row | SMILES | activity change, negative = inhibition | Potency
1 | COc1ccc(-c2nc3ccc(C4=NNC(=O)CC4C)cc3[nH]2)cc1 (stereo not given) | -14.2% [at 53 µM] | 
2 | c1cc(CCCc2ccncc2)ccn1 |  | 1.78 µM (active)
3 | CCOc1ccc(O)cc1 | -11.2% | 
4 | CCCCCCCC/C=C\CCCCCCCC(=O)OCC | -8.44% | 
5 | C/C=C/C(=O)CC | 0.0645% [at 23.6 µM] | 
6 | CC1=CC[C@H](C(C)C)C=C1 |  | 56.4 µM (active)
7 | OC(CN1CCC(Cc2ccc(F)cc2)CC1)c1ccc(Cl)cc1 (stereo not given) |  | 0.138 µM (active)
8 | COc1cc2nc(Cl)nc(N)c2cc1OC | -14.6% [at 53 µM] | 
9 | CCCCC | -21.5% | 
10 | NCCCN1CCOCC1 |  | 35.5 µM (active)
11 | Nc1cccc(S(=O)(=O)c2cccc(N)c2)c1 | -18.1% | 
12 | CC(CC=O)c1ccccc1 (stereo not given) | -20.7% | 
13 | CC(=O)c1ccc2c(c1)N(CCCN(C)C)c1ccccc1S2 |  | 1.95 µM (active)
14 | Nc1cccc([N+](=O)[O-])c1 | -18.6% | 
15 | CN1CCC(=C2c3ccccc3Sc3ccccc32)CC1 |  | 3.47 µM (active)
16 | C=C(C)C(=O)OCCO | -2.02% | 
17 | Nc1ncn([C@H]2C[C@H](O)[C@@H](CO)O2)c(=O)n1 | -3.58% [at 53 µM] | 
18 | NS(=O)(=O)c1ccc(N2CCCCS2(=O)=O)cc1 | -1.25% [at 53 µM] | 
19 | COS(=O)(=O)C(F)(F)F | -21.4% | 
20 | CC(=O)[O][Al][O]C(C)=O | -6.7% | 

Row | SMILES | activity change, negative = inhibition | Potency
21 | OC(C#CCN1CCCC1)(c1ccccc1)c1ccccc1 |  | 11 µM (active)
22 | CC(C)(O)c1ccc(CNC(=O)c2cccnc2Oc2ccc(F)cc2)cc1 | -12% | 
23 | CCOc1ccc(N)c([N+](=O)[O-])c1 |  | 71 µM (active)
24 | CCCCCCCCCOS(=O)(=O)O | -10.4% | 
25 | CC(C)(COC(=O)c1ccccc1)COC(=O)c1ccccc1 | 0.166% | 
26 | O=C(O)c1ccc(S(=O)(=O)O)cc1C(=O)O | -17.2% | 
27 | O=CC1CC=CCC1 (stereo not given) |  | 55.9 µM (active)
28 | C=C(C)C(=O)OCC | -2.97% | 
29 | Brc1c2ccccc2c(Br)c2ccccc12 | 0.168% [at 10.5 µM] | 
30 | O=S(c1cc(Cl)cc(Cl)c1O)c1cc(Cl)cc(Cl)c1O | -1.03% [at 53 µM] | 
31 | COC(=O)c1ccc(I)cc1S(=O)(=O)NC(=O)Nc1nc(C)nc(OC)n1 | -3.33% | 
32 | CCN(CC)c1ccc(C(=C2C=CC(=[N+](CC)CC)C=C2)c2cc(S(=O)(=O)O)ccc2S(=O)(=O)[O-])cc1 |  | 13.8 µM (active)
33 | CC(C)C[C@H]1C(=O)N2CCC[C@H]2[C@]2(O)O[C@](NC(=O)[C@@H]3C=C4c5cccc6[nH]c(Br)c(c56)C[C@H]4N(C)C3)(C(C)C)C(=O)N12 | -23.7% [at 53 µM] | 
34 | CCNc1cc(O)ccc1C |  | 39.5 µM (active)
35 | Cc1cccc(C)c1OCC(=O)N[C@@H](Cc1ccccc1)[C@@H](O)C[C@H](Cc1ccccc1)NC(=O)[C@H](C(C)C)N1CCCNC1=O |  | 15.5 µM (active)
36 | CC1CCC(=O)C1=O (stereo not given) | -7.49% | 
37 | NC(N)=NCCC[C@H](N)C(=O)O | -7.41% [at 10.5 µM] | 
38 | CC(C)Nc1ccc(NC(C)C)c2c1C(=O)c1ccccc1C2=O | -3.36% [at 53 µM] | 
39 | CC/C=C\CCOC(=O)CC | -2.75% | 
40 | O=C1c2ccccc2S(=O)(=O)N1CCCCN1CCN(c2ncccn2)CC1 |  | 1.38 µM (active)
